Experimental data reported in PubChem BioAssay.
Results filed as inconclusive are left out. The source made the active and inactive calls. Unless noted, cut-off not given; nearly all actives show AC50 up to about 26 µM.

Key:
[1] = viability loss in pontine glioma line – cell-based, SU-DIPG-XVII, MIPE5.0, CellTiter-Glo, qHTS, dose response (AID 1347060); details: CellTiter-Glo ATP luminescence;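 on AC50: cells exposed to compound for 48 hours before viability readout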
[2] = viability loss in pontine glioma line – cell-based, SU-DIPG-XIII, MIPE5.0, CellTiter-Glo, qHTS, dose response (AID 1347064; cut-off not given, nearly all actives have AC50 up to about 23 µM;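 on AC50: cells exposed to compound for 48 hours before the viability read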); details: CellTiter-Glo ATP luminescence
[3] = viability loss in pontine glioma line – cell-based, SU-DIPG-XXV, MIPE5.0, CellTiter-Glo, qHTS, dose response (AID 1347065); details: CellTiter-Glo ATP luminescence;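 further: cells exposed to compound for 48 hours before ATP readout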
[4] = JHH-DIPG-1 glioma cell viability, MIPE5.0 library, CellTiter-Glo luminescence, qHTS (AID 1347067); details: JHH-DIPG-1 glioma viability, CellTiter-Glo ATP luminescence;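 further: cells exposed to compound for 48 hours before readout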
[5] = growth inhibition of DIPG cells – cell-based, MIPE5.0 library, qHTS (AID 1347068; cut-off not given, nearly all actives have IC50 up to about 30 µM;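 on IC50: cells exposed to compound for 48 hours before viability readout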); details: SU-DIPG-XXV viability

## Cc1c[nH]c2ncnc(N3CCC(CN)(C(=O)Nc4cccc(OC(=O)N(C)C)c4)CC3)c12
[1]
  outcome: inactive
[2]
  AC50: 11.8 µM (active)
[3]
  AC50: 16.6 µM (active)

## OC1CCC(Oc2cccc3cnc(Nc4ccc5nc[nH]c5c4)nc23)CC1 (stereo not drawn)
[1]
  AC50: 0.833 µM (active)
[2]
  AC50: 2.09 µM (active)
[3]
  AC50: 0.661 µM (active)
[4]
  AC50: 1.32 µM (active)
[5]
  IC50: 1.05 µM (active)

## CCc1cc(C(N)=O)ccc1-n1nc(C(C)C)c2c(-n3cnc(-c4cnn(C)c4)c3)ccnc21
[1]
  AC50: 1.86 µM (active)
[2]
  AC50: 3.72 µM (active)
[3]
  AC50: 1.86 µM (active)
[4]
  AC50: 3.32 µM (active)
[5]
  IC50: 3.32 µM (active)

## CC(=O)c1cc2c(o1)C(=O)c1ccccc1C2=O
[1]
  AC50: 3.32 µM (active)
[2]
  AC50: 0.934 µM (active)
[3]
  AC50: 2.95 µM (active)
[4]
  AC50: 1.66 µM (active)
[5]
  IC50: 2.95 µM (active)

## c1ccc2c(-c3cnn4cc(-c5ccc(OCCN6CCOCC6)cc5)cnc34)ccnc2c1
[1]
  AC50: 12.9 µM (active)
[2]
  AC50: 14.4 µM (active)
[3]
  AC50: 9.1 µM (active)
[4]
  AC50: 10.2 µM (active)
[5]
  outcome: inactive

## CN(C)CCNC(=O)COc1c2cccc1Cc1cccc(c1OCC(=O)NCCN(C)C)Cc1cccc(c1OCC(=O)NCCN(C)C)Cc1cccc(c1OCC(=O)NCCN(C)C)C2
[1]
  outcome: inactive
[2]
  outcome: inactive
[3]
  outcome: inactive
[4]
  outcome: inactive
[5]
  outcome: inactive

## O=C(/C=C/c1ccc2ccc(C(F)(F)F)cc2n1)c1ccncc1
[1]
  AC50: 4.17 µM (active)
[2]
  AC50: 1.48 µM (active)
[3]
  AC50: 2.95 µM (active)
[4]
  AC50: 2.35 µM (active)
[5]
  IC50: 7.42 µM (active)

## CC(C)N(CCCNC(=O)Nc1ccc(C(C)(C)C)cc1)C[C@H]1O[C@@H](n2ccc3c(N)ncnc32)[C@H](O)[C@@H]1O
[1]
  outcome: inactive
[2]
  outcome: inactive
[3]
  outcome: inactive
[4]
  outcome: inactive
[5]
  outcome: inactive

## CNC(=O)Cn1cc(-c2ccc3c(c2)C(F)CC32NC(=O)N(CC(=O)N(Cc3ccc(F)cc3)[C@@H](C)C(F)(F)F)C2=O)cn1 (stereo partly drawn)
[1]
  outcome: inactive
[2]
  outcome: inactive
[3]
  outcome: inactive
[4]
  outcome: inactive
[5]
  outcome: inactive

## CNS(=O)(=O)c1ccc2c(c1)/C(=C/c1[nH]c3c(c1CCCN1CCN(C)CC1)CCCC3)C(=O)N2
[1]
  AC50: 7.42 µM (active)
[2]
  AC50: 8.33 µM (active)
[3]
  AC50: 7.42 µM (active)
[4]
  AC50: 10.5 µM (active)
[5]
  outcome: inactive

## Cc1[nH]c(/C=C2\C(=O)Nc3ccc(F)cc32)c(C)c1C(=O)NCCN1CCCC1
[1]
  AC50: 12.9 µM (active)
[2]
  AC50: 7.23 µM (active)
[3]
  AC50: 6.45 µM (active)
[4]
  AC50: 10.2 µM (active)
[5]
  outcome: inactive

## O=C1NC(=O)C(c2cnc3ccccn23)=C1c1cn2c3c(cc(F)cc13)CN(C(=O)N1CCCCC1)CC2
[1]
  AC50: 1.86 µM (active)
[2]
  AC50: 16.6 µM (active)
[3]
  AC50: 18.6 µM (active)
[4]
  AC50: 20.9 µM (active)
[5]
  IC50: 20.9 µM (active)

## Cc1ccc(-c2ccc3ncc4c(c3n2)n(C2CCN(C(=O)[C@H](C)O)CC2)c(=O)n4C)cn1
[1]
  AC50: 0.468 µM (active)
[2]
  AC50: 0.186 µM (active)
[3]
  AC50: 0.186 µM (active)
[4]
  AC50: 0.372 µM (active)
[5]
  IC50: 0.417 µM (active)
